TRPV1 agonist – human TRPV1 agonism; TRPV1-expressing cells, Fluo-8 calcium influx, agonist mode; Q8NER1; activation, % at 8.33 µM; 320,000 tested, 0.19% active; in the data active = activation above about 80%; inconclusive = between about 30% and that limit; also: 0% is about no effect
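TRPV1-expressing cells were cultured overnight at 35.5C and loaded with Fluo-8 calcium dye for 40 to 90 min at room temperature. After a 10 s baseline, compound was added and calcium influx was read kinetically for 3 min (ex 480/em 520 nm).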
gsp antagonist – gsp mutant antagonism; Potency, µM (doses to about 76.9 µM), inactives show top-dose activity change, negative = inhibition, actives largely listed as inhibitors; 340,000 tested, 0.4% active; gsp-mutant cells, cAMP HTRF, 30 min; calls by dose curve; cell line not stated here;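 also: intracellular cAMP measured with PDE inhibitor Ro 20-1724 present during compound exposure; potency is read from the fitted curve at half-maximal effect; % is scaled to controls: 0 for no effect and ±100 for the full control effect; nearly all actives have a fitted effect of over 65% in size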
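HTRF cAMP read-out (cAMP-d2 plus anti-cAMP antibody-K in lysis buffer, 30 min RT). Before lysis, cells are exposed to compounds with […] for 30 min at 37C in DPBS containing Ca/Mg, BSA and Tween 20.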
TRPV1 potentiator – human TRPV1 potentiation | TRPV1-expressing cells, Fluo-8 calcium influx, capsaicin EC20 potentiation | potentiation, % at 8.33 µM | 320,000 tested, 0.02% active | AID 540277; in the data active = potentiation above about 80%; inconclusive = between about 30% and that limit; also: 0% is about no effect
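TRPV1-expressing cells were cultured overnight at 35.5C and loaded with Fluo-8 calcium dye for 40 to 90 min at room temperature. After a 10 s baseline, compound was added and calcium influx was read kinetically for 3 min (ex 480/em 520 nm).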
RXFP1 antag – blocks the human relaxin receptor RXFP1 | Q9HBX9 | HEK293-RXFP1, relaxin-stimulated cAMP HTRF, 30 min; active compounds read low | activity change, negative = inhibition, % at 57.5 µM | 350,000 tested, 0.59% active;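 active = activity change of -60% or lower, but not beyond a set lower limit; inconclusive = change between -60% and -40%, or beyond the set limit; inactive = change above -40%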; also: % is scaled to controls: 0 for no effect and ±100 for the full control effect
Target sequence (Q9HBX9 whole entry, looked up): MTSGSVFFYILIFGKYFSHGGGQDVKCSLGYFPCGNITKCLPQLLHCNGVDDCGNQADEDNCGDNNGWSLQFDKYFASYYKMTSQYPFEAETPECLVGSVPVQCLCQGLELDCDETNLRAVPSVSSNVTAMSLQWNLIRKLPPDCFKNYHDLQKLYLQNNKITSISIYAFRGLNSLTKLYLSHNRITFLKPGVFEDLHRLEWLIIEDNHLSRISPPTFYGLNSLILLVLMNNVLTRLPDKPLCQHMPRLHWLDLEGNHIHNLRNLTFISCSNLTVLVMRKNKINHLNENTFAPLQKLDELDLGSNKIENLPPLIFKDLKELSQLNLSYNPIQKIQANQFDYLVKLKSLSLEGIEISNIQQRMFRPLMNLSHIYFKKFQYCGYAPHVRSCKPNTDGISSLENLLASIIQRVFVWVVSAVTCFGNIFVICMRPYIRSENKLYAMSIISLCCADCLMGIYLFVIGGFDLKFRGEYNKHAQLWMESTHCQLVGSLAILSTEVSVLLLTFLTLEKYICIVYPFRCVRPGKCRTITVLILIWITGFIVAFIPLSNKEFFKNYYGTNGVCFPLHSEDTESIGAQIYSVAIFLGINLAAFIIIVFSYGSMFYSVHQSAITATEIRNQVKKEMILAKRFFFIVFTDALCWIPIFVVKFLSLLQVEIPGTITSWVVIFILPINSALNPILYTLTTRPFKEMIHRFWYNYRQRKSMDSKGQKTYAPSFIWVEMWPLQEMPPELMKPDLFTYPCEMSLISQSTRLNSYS
gsp agonist – agonists of gsp mutant (McCune-Albright syndrome). gsp mutant cells, cAMP HTRF, 30 min. Potency, µM (top dose mostly 76.9 µM), for the others: top-dose activation (cAMP increase), actives largely listed as activators. 340,000 tested, 0.13% active. AID 624287; active = well fitted activation curve with a large enough effect; inconclusive = small, poorly fitted or top-dose-only effect, or another doubt; inactive = no such curve, though single readings can be large or run the other way; cell line not stated here;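 also: phosphodiesterase inhibitor Ro 20-1724 added with compounds to block cAMP breakdown; potency is read from the fitted curve at half-maximal effect; nearly all actives have a fitted effect of over 60% in size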
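Cells in DMEM/10% FBS with G418 were pretreated with compounds in DMSO plus […] (300 uM stock) for 30 min at 37C. cAMP was measured by HTRF (cAMP-d2 plus anti-cAMP antibody-K) after 30 min at room temperature.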
RXFP1 ag – activates the human relaxin receptor RXFP1; Potency, µM (series often up to 57.5 µM), for the others: at the highest dose activation, most hits filed as activators; AID 2676; Q9HBX9; HEK293T-RXFP1 cAMP TR-FRET, 30 min; response scale: percent of porcine relaxin response, buffer zero; 370,000 tested, 0.3% active; active = well fitted activation curve with a large enough effect; inconclusive = small, poorly fitted or top-dose-only effect; also: potency is read from the fitted curve at half-maximal effect; % is scaled to controls: 0 for no effect and ±100 for the full control effect; nearly all actives have a fitted effect of over 60% in size
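cAMP rise read by TR-FRET after 30 min, 37C compound exposure (up to 58 uM) in RXFP1-transfected HEK293 cells with Ro 20174 present. EC50 from Hill-equation fits, with 29 nM porcine relaxin as 100% and buffer as basal.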
* = called active by the depositor; ? = inconclusive; . = no result given; [ ] = remark or other dose. Compounds with a hit are over-represented: about 1.1% of the library has one in this group of screens.

SMILES	TRPV1 agonist	gsp antagonist	TRPV1 potentiator	RXFP1 antag	gsp agonist	RXFP1 ag
CN(CC(=O)Nc1ccc(F)cc1)C(=O)c1ccc(OCc2ccccc2)cc1	23	-1%	-2	-12	?	-1%
CCOC(=O)c1[nH]c(C)c(C(=O)NCc2ccc(C)cc2)c1C	19	10%	7	.	4%	0%
Cc1ccc(SCC(=O)Nc2cc([N+](=O)[O-])ccc2O)cc1	5	50µM*	-9	-25	-28%[15.4 µM]	-1%
O=C(COC(=O)c1ccc(NS(=O)(=O)c2cccs2)cc1)Nc1nc2c(F)c(F)c(F)cc2s1	-5	-16%	22	-62*	13%[15.4 µM]	3%
CCOC(=O)CSc1nc2sc(C)c(C)c2c(=O)n1C	17	6%	-1	-5	-45%	1%
COc1cc(C(=O)N2CCN(S(=O)(=O)c3ccc(C)cc3C)CC2)ccc1OCC(=O)N1CCOCC1	5	-5%	-9	-1	-9%	-1%
O=C(CSCc1ccc(Cl)cc1)Nc1cc([N+](=O)[O-])ccc1O	4	?	5	5	14%	0%
O=C(/C=C/c1ccc(Cl)cc1)NCc1ccncc1	82*	8%	-7	.	-13%	3%
Cc1ccc(C)c(N(C(=O)c2snc(C(N)=O)c2N)C(C(=O)NCC2CCCO2)c2cccs2)c1 (stereo not given)	-1	.	9	?	20%[15.4 µM]	3%
CCOC(=O)C(CC)Sc1ccc2nnc(-c3cccnc3)n2n1 (stereo not given)	5	17%	-29	0	46%[15.4 µM]	18µM*
Cc1cc(C)c2c(=O)cc(CSc3n[nH]c(C)n3)[nH]c2c1	.	.	.	-9	.	3%
CC(NC(=O)c1ccc2c(c1)sc1nc(-c3ccc(F)cc3)cn12)C12CC3CC(CC(C3)C1)C2 (stereo not given)	.	.	.	16	.	2%
COC(=O)c1cc(NC(=O)Nc2ccccc2)ccc1Cl	83*	-17%	-21	.	-4%	2%
O=C(Nc1nccs1)C1CCCN1/C=C/C(=O)C(F)(F)F (stereo not given)	-1	-4%	-13	18	?	-5%
CCCC(=O)NC1=C(Cl)C(=O)c2ccccc2C1=O	.	45µM*	.	?	-2%	.
Cc1ccc(Cl)cc1N1CCN(C(=O)c2ccc(C)c(-n3c(C)nc4cccnc43)c2)CC1	.	.	.	-64*	.	-1%
COc1cccc(NC(=O)C(=O)NCC(c2ccc3c(c2)OCO3)N2CCOCC2)c1 (stereo not given)	.	.	.	-10	.	-1%
C=CCNC(=O)NC(=O)COC(=O)c1nc2nccc(C)n2n1	0	5%	4	4	?	16µM*
Brc1ccc2nc(SCCOc3ccccc3)[nH]c2c1	.	.	.	.	.	2%
O=C(CC(=O)c1ccccc1O)c1cccc(F)c1	-2	-25%	-1	-4	-34%	2%
Cc1sc2ncnc(OCC(=O)N3CC(=O)Nc4ccccc43)c2c1C	-2	14%	96*	-5	-2%[15.4 µM]	13%
COc1ccc(N2C(=O)C3CCCN3C2c2cccc(Br)c2)cc1 (stereo not given)	5	-1%	-2	9	-47%	1%
Cc1ccc(OCC(=O)N2CCN(C(=O)c3ccco3)CC2)cc1	-1	13%	16	-21	9%[15.4 µM]	0%
CCc1ccc(/C=N/NC(=O)c2c[nH]c3ccccc23)s1	85*	-16%	-14	-7	3%	1%
Cc1cccc(-c2noc(CCC(=O)Nc3ccccc3)n2)c1	?	?	26	-12	-28%	0%
CCn1c(C(=O)N2CCC(C(=O)NCc3ccc(OC)cc3)CC2)cc2sccc21	11	-11%	-2	12	5%	5%
COc1ccc(-n2nnc3c(=O)n(CC(=O)NCC4CCCO4)cnc32)cc1 (stereo not given)	-1	35%	4	4	7.9µM*	11µM*
COc1ccccc1CN(C)C(=O)c1cc(-c2cccs2)nc2ccccc12	7	40µM*	4	-23	17%	5%

High-throughput results deposited in PubChem BioAssay by National Center for Advancing Translational Sciences (NCATS).
